From PubChem
PLK1 PBD block = inhibitors of human PLK1 polo-box domain binding | P53350 | Plk1 PBD binding of FITC phosphopeptide, fluorescence polarization | Potency, µM, for the others: max response, negative = inhibition, hits mostly inhibitors | 2.8% of 360,000 active | AID 720504; also: potency is read from the fitted curve at half-maximal effect; series mostly up to about 57 µM; nearly all actives have a fitted effect of over 65% in size
USP1-UAF1 inh = USP1/UAF1 (human) deubiquitinase inhibition; 0.23% of 390,000 active; Potency, µM (highest dose often 57.1 µM), inactives show at the highest dose activity change, negative = inhibition, actives largely listed as inhibitors; AID 743255; recombinant USP1/UAF1, Ub-Rhodamine cleavage fluorescence; O94782; also: potency is read from the fitted curve at half-maximal effect; nearly all actives have a fitted effect of over 60% in size
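In this screen, compounds sit with the deubiquitinase complex (1nM) for 15 min at room temperature before Ub-Rho is added at 150nM final. Fluorescence rise is then followed for 6 reads every 60 seconds.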
PI5P4Ka inh = inhibitors of human PI5P4K alpha; P48426; PI5P4Kalpha enzyme, ADP-Glo luminescence, 60 min; stronger effect = lower value; max response, %; 1.2% of 330,000 active; AID 652105; active = max response of -50% or lower; inconclusive = between -30% and -50%; inactive = -30% or higher; also: value at the top dose of about 77 µM
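Human PI5P4Kalpha with substrate in 0.038 M HEPES pH 7.4, 0.28 mM EGTA, 0.1% CHAPS, 5% DMSO; reaction started with 5 microM ATP (final), 60 min at room temperature. ADP formed read by ADP-Glo luminescence.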
WRN inhibitor = blocks human WRN helicase. Q14191. WRN helicase unwinding, fluorescent forked duplex, kinetic. Potency, µM (titrated, usually from 114 µM), for inactives: at the top dose activity change, negative = inhibition, most hits filed as inhibitors. 0.46% of 360,000 active. AID 651768; also: potency is read from the fitted curve at half-maximal effect; nearly all actives have a fitted effect of over 55% in size
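WRN at 20 nM final was preincubated with compound for 15 min at room temperature; reaction started with 100 nM forked duplex oligonucleotide carrying fluorophore and quencher plus 2 mM ATP (final). Unwinding followed kinetically by red fluorescence (ex 525/em 598 nm).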
USP2a inh = USP2a (human) protease inhibition | O75604 | USP2 core, Ub-CHOP2 coupled fluorogenic reporter, 485/531 | Potency, µM (titrated, usually from 38.3 µM), for inactives: top-dose activity change, negative = inhibition, usual class: inhibitors | 0.01% of 330,000 active;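 also: potency is read from the fitted curve at half-maximal effect; plate controls were DMSO wells for no effect and full inhibition by NEM control for full effect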
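USP2 core (10nM final) preincubated 30min RT with compound in 20mM Tris-HCl pH 8.0, 2mM CaCl2, 2mM beta-mercaptoethanol, 0.05% CHAPS; 25nM Ub-CHOP2 plus 25nM reporter substrate added, fluorescence (Ex485/Em531) read after 60min.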
* marks the source's active call; other numbers are inactive results; ! = repeats disagree; [ ] = remark or other dose. Sampled rows, rich in hits. Any-hit rate of the full collection: about 3.3%. Unless noted, calls follow the shape of the dose curve; as a rule, active = well fitted curve in the direction sought with a large enough effect; inconclusive = small, poorly fitted or top-dose-only effect, or another doubt; inactive = no such curve, though single readings can be large; an effect the other way counts as inactive or inconclusive. Unless noted, % is scaled to controls: 0 for no effect and ±100 for the full control effect.

`Fc1ccc(-n2cc(-c3ccccc3)c3c(NC4CCCCC4)ncnc32)cc1` gave USP1-UAF1 inh -25%.
For Cn1c(=O)c2c(ncn2CC(=O)OCC(=O)c2ccc(Br)cc2)n(C)c1=O the results were PLK1 PBD block -25%, USP1-UAF1 inh -15%, PI5P4Ka inh -57* and WRN inhibitor -3%.
For CCC(C)NC(=O)C1CCN(C(=O)c2ccc(-n3ccc4ccccc43)s2)CC1 (stereo unspecified) the results were USP1-UAF1 inh -19%.
`COc1ccc(NC(=O)CN(C)C(=O)/C=C/c2ccc(OCc3ccccc3)cc2)cc1` gave PLK1 PBD block 30µM*, USP1-UAF1 inh -5%, PI5P4Ka inh -4, WRN inhibitor 13% and USP2a inh -2%.
COc1ccc2c(c1)CCc1c(C(=O)Nc3c(C)nn(Cc4ccc(C)cc4)c3C)noc1-2 was read as USP1-UAF1 inh -3%.
`Cc1nn(C)c(C)c1S(=O)(=O)N(CC(=O)NCCc1ccc(Cl)cc1)c1ccc(C(C)C)cc1` gave USP1-UAF1 inh -2%.
Screening COc1cc2c(cc1NC(=O)CSc1ccccc1)oc1ccccc12 returned PLK1 PBD block -9%, USP1-UAF1 inh -27%, PI5P4Ka inh 1, WRN inhibitor -6% and USP2a inh 2%.
Screening S=c1[nH]nc(-c2ccccn2)n1/N=C/c1ccc(-c2ccccc2Br)o1 returned PLK1 PBD block -25%, USP1-UAF1 inh -22%, PI5P4Ka inh -25, WRN inhibitor -10% and USP2a inh -2%.
`Cc1cc2nc(/C(C#N)=C/c3ccncc3)[nH]c2cc1C` gave PLK1 PBD block 27µM*, USP1-UAF1 inh -21%, PI5P4Ka inh -17, WRN inhibitor -13% and USP2a inh 2%.
`CCCCOC(=O)c1ccc(NC(=O)CSc2nc3c(c(=O)[nH]2)CCC3)cc1` gave USP1-UAF1 inh -23%.
`COc1ccc(/C=C2/SC(=S)N(NS(=O)(=O)c3ccccc3)C2=O)cc1` gave PLK1 PBD block inconclusive, USP1-UAF1 inh -14%, PI5P4Ka inh inconclusive, WRN inhibitor inconclusive and USP2a inh 0%.
For CCN(CC)c1ccc2cc(S(=O)(=O)c3ccc(Cl)cc3)c(=O)oc2c1 the results were PLK1 PBD block 19µM*, USP1-UAF1 inh inactive, PI5P4Ka inh 3, WRN inhibitor -8% and USP2a inh 3%.
For Cn1cc(C(=O)C(=O)NC2CC2)c2ccccc21 the results were PLK1 PBD block 27µM*, USP1-UAF1 inh -7%, PI5P4Ka inh -25 and WRN inhibitor -4%.
Screening COc1ccc(-c2cn3cc(C)ccc3n2)cc1F returned PLK1 PBD block 9.5µM*, USP1-UAF1 inh 3%, PI5P4Ka inh inconclusive, WRN inhibitor -6% and USP2a inh 2%.
`CCn1nc(NS(=O)(=O)c2ccc(NC(C)=O)cc2)c2cc3ccccc3nc21` gave PLK1 PBD block 24µM*, USP1-UAF1 inh -25%, PI5P4Ka inh -22, WRN inhibitor -11% and USP2a inh 2%.
`O=C1c2ccccc2C(=O)N1CCSc1ccccc1` gave PLK1 PBD block 27µM*, USP1-UAF1 inh -19%, PI5P4Ka inh 4, WRN inhibitor 3% and USP2a inh 4%.
C=C[C@]1(C)C=C2CC[C@H]3[C@@](C)(CCC[C@@]3(C)C(=O)O)[C@@H]2CC1 was read as PLK1 PBD block 30µM*, USP1-UAF1 inh 1%, PI5P4Ka inh 0, WRN inhibitor -30% and USP2a inh -8%.
For COC(=O)c1ccc(C(=O)OC)c(NC(=O)N2CC3CCCN3c3ccccc32)c1 (stereo unspecified) the results were USP1-UAF1 inh -20%.
O=C(N=Nc1c(O)[nH]c2ccccc12)c1cccc(S(=O)(=O)Nc2ccccc2Cl)c1 was read as PLK1 PBD block 30µM*, USP1-UAF1 inh -10%, PI5P4Ka inh -22, WRN inhibitor -17% and USP2a inh 0%.
CC(C)CSC1=NSC2=NC(=O)/C(=C\c3ccccc3)C(=N)N12 was read as PLK1 PBD block 27µM*, USP1-UAF1 inh -8%, PI5P4Ka inh -14, WRN inhibitor -16%[11.6 µM] and USP2a inh 2%.
`C=CCNC(=O)c1sc(=S)n(-c2ccc(C(=O)OCC)cc2)c1N` gave PLK1 PBD block 21µM*, USP1-UAF1 inh -7%, WRN inhibitor -3% and USP2a inh 2%.
Screening CCCc1cc(=O)[nH]c(Nc2cc(Cl)cc(Cl)c2)n1 returned USP1-UAF1 inh -11%.
O=C(CSc1nc2[nH]c(=O)cc(O)c2s1)Nc1nncs1 was read as PLK1 PBD block 30µM*, USP1-UAF1 inh -7%, PI5P4Ka inh -2 and WRN inhibitor 9%.
For CCN(CC)CC(C)CNC(=O)c1cc(-c2ccc(Br)s2)nc2ccccc12 (stereo unspecified) the results were USP1-UAF1 inh -18%.
Screening C/C(=N\NC(=O)c1ccc(O)cc1)c1ccc2c(c1)Nc1ccccc1S2 returned PLK1 PBD block 9%, USP1-UAF1 inh -13%, PI5P4Ka inh -77*, WRN inhibitor -24% and USP2a inh 0%.
Screening Cc1ccc(CNC(=O)CNS(=O)(=O)c2cccs2)cc1 returned USP1-UAF1 inh -31%.
Screening COc1ccccc1CNC(=O)C(C)n1nc(C)n2c(cc3occc32)c1=O (stereo unspecified) returned PLK1 PBD block 27µM*, USP1-UAF1 inh -18%, PI5P4Ka inh -14, WRN inhibitor 4% and USP2a inh 3%.
`CC(C)S(=O)(=O)C1=NSC2=NC(=O)/C(=C\c3ccc(OC(=O)c4ccco4)cc3)C(=N)N21` gave PLK1 PBD block inconclusive, USP1-UAF1 inh -28%, PI5P4Ka inh -76*, WRN inhibitor -22% and USP2a inh 0%.
Screening COc1ccc(CCNC(=O)/C=C/c2ccco2)cc1OC returned PLK1 PBD block -24%, USP1-UAF1 inh -5%, PI5P4Ka inh 11, WRN inhibitor -7% and USP2a inh 2%.
Screening Oc1ccccc1-c1nnc(COc2ccc(Cl)cc2Cl)o1 returned PLK1 PBD block 27µM*, USP1-UAF1 inh -3%, PI5P4Ka inh -18, WRN inhibitor -3% and USP2a inh 3%.
`Cc1cc(/C=C2/NC(=O)N(Cc3ccccc3F)C2=O)c(C)n1C` gave PLK1 PBD block 30µM*, USP1-UAF1 inh -28%, PI5P4Ka inh -19, WRN inhibitor 1% and USP2a inh 0%.
`CCCCc1nnc(NC(=O)CSc2nc(O)c(Cc3ccccc3)c(=O)[nH]2)s1` gave PLK1 PBD block 27µM*, USP1-UAF1 inh -5%, PI5P4Ka inh -6, WRN inhibitor 12%[57.1 µM] and USP2a inh 3%.
For Cc1ccc(CCNC(=O)c2sc3ncccc3c2-n2c(C)ccc2C)cc1 the results were USP1-UAF1 inh -25%.
